The values that follow come from PubChem BioAssay (NCI).

This is part of a sample that, as a whole, favours compounds with a hit. Of some 83,000 tested, about 20% had one in any assay.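 Activity criterion: percent growth below 10, measured after cells in 96-well plates were exposed to a single compound concentration for 48 hours.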 Unmarked numbers belong to inactive results. Activity calls are given as the source filed them.

Among the test systems are NCI-H226 lung; NCI-H322M lung; HOP-62 NSCLC; NCI-H460 lung; HOP-92 NSCLC; NCI-H522 lung; A549/ATCC NSCLC; 786-0 renal; COLO 205 colon; DU-145 prostate; K-562 leukemia; MALME-3M melanoma; MDA-MB-231 breast; RXF 393 renal; SF-268 CNS; SF-295 CNS; SF-539 CNS; UACC-257 melanoma; M14 melanoma; NCI-H23 lung.
Holding throughout (experiment): NCI-60 one-dose screen, 48 h (100 = growth as untreated, 0 = no growth, -100 = all killed)
Common to all, as to details: 10 µM unless noted

For `COc1cccc2c1C(=O)c1c(O)c3c(c(O)c1C2=O)C[C@@](O)(C(=O)CO)C[C@@H]3OC1CC(OC(C)=O)C(OC(C)=O)C(C)O1` (stereo partly specified), the growth with NCI-H226 lung was -73.3% (active); in the assay with NCI-H322M lung, -12.8% (active); with HOP-62 NSCLC it was -25.6% (active); in the assay with NCI-H460 lung it was -56.2% (active); in the assay with HOP-92 NSCLC it was -28.9% (active); with NCI-H522 lung it was -34% (active). The growth in the assay with A549/ATCC NSCLC was -44.6% (active); with 786-0 renal it was -17.3% (active); in the assay on COLO 205 colon, -6.8% (active); in the assay on DU-145 prostate, -50.9% (active); with K-562 leukemia it was -34.2% (active); in the assay with MALME-3M melanoma it was -83% (active). In addition, the growth was 9.19% (active) in the assay with MDA-MB-231 breast; -31.3% (active) in the assay on RXF 393 renal; -22.3% (active) in the assay on SF-268 CNS; -30.2% (active) with SF-295 CNS; -34.4% (active) in the assay on SF-539 CNS; -27.7% (active) in the assay with UACC-257 melanoma. The growth in the assay on M14 melanoma is -12.5% (active).
For the compound `CCN(CC)CCNC(Cc1ccccc1)c1ccc(OCc2ccccc2)cc1` (stereo unspecified), the growth with NCI-H226 lung is 88.2%; with NCI-H460 lung, 65.1%; in the assay on HOP-92 NSCLC it was 6.39% (active); in the assay on NCI-H522 lung it was 73.6%; in the assay on A549/ATCC NSCLC, 69.6%; with 786-0 renal, 57.4%. The growth in the assay with COLO 205 colon was 54.2%; with DU-145 prostate, 98.5%; in the assay on K-562 leukemia it was 14.9%; in the assay with MALME-3M melanoma, 88.6%; in the assay on MDA-MB-231 breast, 50%; in the assay with RXF 393 renal, 63.4%. Also, the growth in the assay on SF-268 CNS was 84.5%; in the assay on SF-295 CNS, 74.5%; with SF-539 CNS, 57%; in the assay with UACC-257 melanoma, -40.7% (active); in the assay on M14 melanoma, -29.6% (active).
Turning to `CC1=CC(=O)C=CC1(C)C(Cl)(Cl)Cl` (stereo unspecified), the growth is 100% with NCI-H23 lung; 102% in the assay on NCI-H322M lung; 84.7% in the assay with HOP-62 NSCLC; 104% in the assay with NCI-H460 lung; 106% in the assay with HOP-92 NSCLC; 82.2% in the assay with NCI-H522 lung. The growth in the assay with A549/ATCC NSCLC was 68.4%; in the assay with 786-0 renal, 101%; in the assay with COLO 205 colon, 89.7%; in the assay with DU-145 prostate, 124%; in the assay on K-562 leukemia, 107%; in the assay with MALME-3M melanoma, 91.2%. In addition, the growth with MDA-MB-231 breast was 92.2%; with RXF 393 renal, 115%; in the assay on SF-268 CNS, 107%; with SF-295 CNS it was 102%; with UACC-257 melanoma, 69.8%; in the assay on M14 melanoma, 97.8%.
`O=C(/C(Cl)=N/O)c1ccc(-c2ccccc2)cc1`: the growth in the assay on NCI-H23 lung is 93.4%; in the assay on NCI-H322M lung, 94.3%; in the assay with HOP-62 NSCLC it was 96.4%; with NCI-H460 lung, 107%; with HOP-92 NSCLC, 82.1%; in the assay on NCI-H522 lung, 30.7%. Moreover, the growth with A549/ATCC NSCLC is 107%; in the assay with 786-0 renal it was -80.7% (active); in the assay on COLO 205 colon it was 85.5%; with DU-145 prostate it was 109%; with K-562 leukemia it was 63.8%; in the assay with MALME-3M melanoma it was 24.8%. Further, the growth in the assay on RXF 393 renal is 95.4%; in the assay with SF-268 CNS, 101%; in the assay with SF-295 CNS, 104%; with SF-539 CNS, 96.4%; in the assay on UACC-257 melanoma it was 99.7%; with M14 melanoma, 96.7%.
Turning to `Fc1ccc(NCCS)cc1`, the growth in the assay with NCI-H23 lung is 97.4%; in the assay with NCI-H322M lung it was 103%; with HOP-62 NSCLC it was 99.6%; in the assay on HOP-92 NSCLC it was 103%; in the assay on NCI-H522 lung, 90%; in the assay on A549/ATCC NSCLC, 92.7%. Besides, the growth is 108% in the assay with COLO 205 colon; 107% in the assay on DU-145 prostate; 101% in the assay on K-562 leukemia; 108% in the assay on MALME-3M melanoma; 102% in the assay on MDA-MB-231 breast; 108% in the assay on RXF 393 renal. Also, the growth was 102% in the assay with SF-268 CNS, 103% in the assay with SF-539 CNS, 102% with UACC-257 melanoma and 103% with M14 melanoma.
Take `O=C/C=C/c1ccc([N+](=O)[O-])cc1`: the growth with NCI-H23 lung was 96.7%; in the assay with NCI-H322M lung, 104%; in the assay with HOP-62 NSCLC, 104%; in the assay with NCI-H460 lung it was 106%; in the assay on HOP-92 NSCLC it was 117%; with NCI-H522 lung, 97.3%. Further, the growth is 93.4% in the assay on A549/ATCC NSCLC; 102% in the assay with 786-0 renal; 115% in the assay with COLO 205 colon; 102% in the assay on DU-145 prostate; 95.8% in the assay on K-562 leukemia; 99.6% in the assay with MALME-3M melanoma. Besides, the growth in the assay on RXF 393 renal was 116%; in the assay on SF-268 CNS it was 98.2%; in the assay on SF-295 CNS it was 105%; with SF-539 CNS it was 99.3%; with UACC-257 melanoma, 97.7%; in the assay with M14 melanoma it was 93.3%.
In the case of `COc1cc(NCc2ccc3nc(N)nc(N)c3c2C)cc(OC)c1OC` (tested in a mixture with another compound), the growth is 16.1% in the assay with NCI-H23 lung; 51.9% in the assay with NCI-H322M lung; 29.8% in the assay on HOP-62 NSCLC; 14.1% in the assay with NCI-H460 lung; 22.3% in the assay with NCI-H522 lung; 36.9% with A549/ATCC NSCLC. Moreover, the growth was 15.5% in the assay on 786-0 renal; 40.2% with COLO 205 colon; 49.6% in the assay with DU-145 prostate; 27.9% with K-562 leukemia; 37.2% in the assay on MALME-3M melanoma; 61.6% with MDA-MB-231 breast. Also, the growth is 30.1% with RXF 393 renal; 24.1% in the assay on SF-268 CNS; 17.1% in the assay with SF-295 CNS; 25.3% in the assay with SF-539 CNS; 23.5% with UACC-257 melanoma; 20.9% in the assay on M14 melanoma.
On to `Nc1ccc(C(=O)/C=C/c2ccccc2)cc1`, for which the growth with NCI-H23 lung is 96.5%; in the assay with NCI-H322M lung, 90.8%; in the assay with NCI-H460 lung, 100%; with HOP-92 NSCLC, 88.3%; in the assay on NCI-H522 lung, 80.8%; with A549/ATCC NSCLC, 91.5%. The growth was 86.2% in the assay with 786-0 renal; 119% with COLO 205 colon; 62.1% in the assay on DU-145 prostate; 14.3% in the assay on K-562 leukemia; 93.9% with MALME-3M melanoma; 98.2% in the assay with MDA-MB-231 breast. The growth with RXF 393 renal was 104%; in the assay with SF-268 CNS, 85.8%; in the assay with SF-295 CNS, 101%; in the assay on SF-539 CNS, 102%; with UACC-257 melanoma it was 108%; in the assay with M14 melanoma, 80.4%.
Turning to `O=C1C=CC(=O)N1c1ccc(O)cc1`, the growth in the assay on NCI-H23 lung was 103%; with NCI-H322M lung, 105%; in the assay with NCI-H460 lung, 104%; with HOP-92 NSCLC, 101%; in the assay with NCI-H522 lung it was 104%; in the assay on A549/ATCC NSCLC, 103%. In addition, the growth in the assay with 786-0 renal was 98.3%; with COLO 205 colon, -37% (active); with DU-145 prostate, 117%; in the assay on K-562 leukemia, 91.1%; in the assay with MDA-MB-231 breast, 94.7%; in the assay with RXF 393 renal, 110%. The growth was 109% in the assay on SF-268 CNS; 114% with SF-295 CNS; 111% with SF-539 CNS; 106% with UACC-257 melanoma; 105% in the assay with M14 melanoma.
For the compound `Cn1ccc(=Nc2ccc(NC(=O)c3ccc(N=c4ccn(C)c5ccc([N+](=O)[O-])cc45)cc3)cc2)cc1`, the growth in the assay on NCI-H23 lung was 73.8%; in the assay on NCI-H322M lung, 104%; in the assay on NCI-H460 lung it was 98.5%; in the assay with HOP-92 NSCLC, 70.9%; with NCI-H522 lung, 52.7%; with A549/ATCC NSCLC, 65.5%. Besides, the growth with 786-0 renal is 78.8%; in the assay with COLO 205 colon, 56.6%; in the assay with DU-145 prostate, 47%; in the assay with K-562 leukemia it was 96%; in the assay with MALME-3M melanoma it was 61.9%; in the assay with MDA-MB-231 breast, 56.6%. The growth with RXF 393 renal was -0.0973% (active); with SF-268 CNS, 37.1%; in the assay on SF-295 CNS, 105%; with UACC-257 melanoma, 86.9%; with M14 melanoma, 76.8%.
